Assay results: PubChem BioAssay (NCI)
About 83,000 compounds went through this panel and 20% of them were active in at least one assay; those are over-represented in the sample as a whole.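 The endpoint reported here, percent growth, reads 100 for growth as untreated, 0 for no net growth and -100 for all cells dead.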 The source made the active and inactive calls. The calls were made as follows: active = growth percent below 10; inactive = the rest.

system: MDA-MB-468 breast; assay: NCI-60 one-dose screen, 48 h (100 = growth as untreated, 0 = no growth, -100 = all killed); settings: 10 µM unless noted

Q: For `O=C(Nc1cnn2ccc(N3CCC[C@@H]3c3cc(F)ccc3F)nc12)N1CC[C@H](O)C1`, which growth is on record?
A: 88.7% (inactive)

Q: `CCCC1=NNC(=O)C1` was tested. Which growth did it give?
A: 115% (inactive)

Q: With `COC(=O)c1ccc(C)cc1` as the molecule, how does the growth read?
A: 105% (inactive)

Q: For `O=C(O)c1cccc2c1-c1ccc(Cl)cc1C2`, which growth is on record?
A: 108% (inactive)

Q: How did the growth turn out when `COc1cc(C(=O)Nc2ccc(-c3nc4ccccc4[nH]3)cc2)cc(OC)c1OC` was run?
A: 6.62% (active)

Q: How did the growth turn out when `COc1ccc2nc(-c3ccc(OC)c(OC)c3)cc(-c3nnc(SCC(=O)Nc4ccc(C(C)=O)cc4)o3)c2c1` was run?
A: 103% (inactive)

Q: `COc1ccc2[nH]c(O)c(/C=c3/cc4c(c(-c5ccc(F)c(OC)c5)n3)=Nc3ccccc3-4)c2c1` was tested. Which growth did it give?
A: -70.4% (active)

Q: `NC(=S)Nc1cccc(O)c1` was tested. Which growth did it give?
A: 101% (inactive)

Q: For `CCCCC(CC)COC(=O)C[N+](C)(C)CCOC(c1ccccc1)c1ccccc1` (stereo not given), which growth is on record?
A: -39% (active)

Q: With `C=CC(=O)Nc1cccc(Oc2nccc(Nc3nnc(-c4ccc(Br)cc4)s3)n2)c1` as the molecule, how does the growth read?
A: 114% (inactive)

Q: Which growth does the source give for `COc1cc(C2CC(c3ccc(Nc4nc(NCCO)nc(NCCO)n4)cc3)=NN2c2cc(Cl)cc(Cl)c2)cc(OC)c1OC` (stereo not given) here?
A: -9.24% (active)

Q: For `COc1ccc(CCN=Cc2ccc(Cl)cc2)cc1OC`, which growth is on record?
A: 117% (inactive)

Q: Which growth does the source give for `Fc1[nH]nc2ccc([C@@H]3Nc4ccc5[nH]ncc5c4[C@H]4C5CCC(C5)[C@@H]34)cc12` (stereo not given in full) here?
A: 16% (inactive)

Q: For `O/N=C1\c2ccccc2-c2ccc(F)cc21`, which growth is on record?
A: 9.23% (active)

Q: Which growth does the source give for `CC1(C)CC[C@]2(C(N)=O)CC[C@]3(C)C(=CC[C@@H]4[C@@]5(C)C/C(=C/c6cccnc6)C(=O)C(C)(C)[C@@H]5CC[C@]43C)[C@@H]2C1` here?
A: -17.1% [100 µM] (active)
